# Source: PubChem (National Center for Advancing Translational Sciences (NCATS))
# Vaccinia Venus = vaccinia inhibition (Venus reporter). Vaccinia virus Venus reporter expression, fluorescence. Potency, µM (titrated, usually from 36.5 µM), inactives show at the highest dose activity change, negative = inhibition, most hits filed as inhibitors. hit rate 0.46% among 330,000; calls by dose curve; tested in A549 cells; note: potency is the fitted concentration of half-maximal effect; nearly all actives have a fitted effect of over 30% in size
# HCV inh = HCV inhibition | Huh7.5.1 HCVcc-Cre infection, luciferase reporter, 44 h | Potency, µM (series often up to 41.8 µM), for the others: at the highest dose activity change, negative = inhibition, usual class: inhibitors | hit rate 3.4% among 340,000; note: potency is the fitted concentration of half-maximal effect
#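 Infectious HCV cell culture screen: compound-treated cells (1,000/well, pre-plated 4 h) are infected with HCVcc-Cre at roughly 0.5 moi and grown 44 h. Infection is quantified by luciferase signal after 15 min substrate incubation at room temperature.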
# Sm TGR inh = inhibitors of Schistosoma mansoni thioredoxin glutathione reductase | AID 485364 | purified TGR, DTNB reduction, TNB absorbance 405 nm | hit rate 3% among 360,000 | Potency, µM (titrated, usually from 114 µM), for the others: top-dose activity change, negative = inhibition, most hits filed as inhibitors; note: potency is the fitted concentration of half-maximal effect; nearly all actives have a fitted effect of over 60% in size
#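 First, TGR (20 nM dispensed) and NADPH were mixed with compound. Second, a 15 min room-temperature incubation followed. Third, further NADPH and then DTNB were added to start the reaction. Finally, TNB absorbance was monitored kinetically.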
# FMDV inh = antivirals against foot and mouth disease virus; Potency, µM (titrated, usually from 57.9 µM), for inactives: top-dose activity change, negative = inhibition, most hits filed as inhibitors; hit rate 1.2% among 410,000; FMDV antiviral cell-based qHTS; calls by dose curve; tested in HEK293T cells; note: read-out not given here; potency is the fitted concentration of half-maximal effect; nearly all actives have a fitted effect of over 45% in size
# Vaccinia mCherry = vaccinia inhibition (mCherry reporter) | Vaccinia virus mCherry reporter infection, fluorescence | Potency, µM (titrated, usually from 36.5 µM), without a hit: at the top dose activity change, negative = inhibition, actives largely listed as inhibitors | hit rate 0.63% among 310,000; calls by dose curve; tested in A549 cells; note: potency is the fitted concentration of half-maximal effect; nearly all actives have a fitted effect of over 35% in size
# HCMV antiviral = human cytomegalovirus inhibition; activity change, negative = inhibition, % at 57.5 µM; hit rate 4.5% among 410,000; AID 1259415; HFF cells, HCMV-luciferase reporter, 72 h; hits give low values; in the data active = activity change below about -60%; inconclusive = no clear call, values can overlap the other calls; inactive = above about -39%
#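 Two-dose cell screen: HFF monolayers treated with compounds and infected with luciferase-expressing HCMV at 1 PFU/cell, 72 h at 37C, then lysed for luciferase measurement.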
# * hit, by the source's call; i = inactive; ? = inconclusive; . = not tested or not shown; [ ] = dose if it differs, or a comment. Most compounds without a hit are left out; they make up all but 9.3% or so of the library. Unless noted, calls come from the whole dose curve; as a rule, active = well fitted curve in the direction sought with a large enough effect; inconclusive = small, poorly fitted or top-dose-only effect, or another doubt; inactive = no such curve, though single readings can be large; an effect the other way counts as inactive or inconclusive. % is set by controls: 0 for no effect and ±100 for the full control effect.
SMILES,Vaccinia Venus,HCV inh,Sm TGR inh,FMDV inh,Vaccinia mCherry,HCMV antiviral
O=C(NC12CC3CC(CC(C3)C1)C2)c1c(Cl)cccc1Cl,-4%,30%,1%,-6%,i,-3
CC(=O)CCc1oc2ccc(C)cc2c1-c1ccccc1,-12%,-12%,0%,-18%,-14%,53
COc1ccc(-c2csc(NC(=O)C3CC(=O)N(Cc4ccco4)C3)n2)cc1 (configuration not stated),-12%,?,35µM*,?,-23%,-5
Cc1ccc(CSc2oc(-c3ccco3)nc2S(=O)(=O)c2ccc(C)cc2)cc1,-16%,.,-7%,-26%,-4%,-18
CC(C)(C)NC(=O)CN(CCc1ccccc1)C(=O)c1csnn1,-4%,-13%,-9%[57.1 µM],4%,-7%,1
O=C(COC(=O)/C=C/c1ccco1)NCc1ccc(Cl)cc1,.,2%,18µM*,-7%,.,20
CCN(CC)S(=O)(=O)c1ccc(-c2nnc(SCc3nnc(-c4ccccc4)o3)o2)cc1,0.035µM*,-4%,-22%,.,?,-18
CCC(=O)OCC(=O)N=c1sccn1Cc1ccc(C)cc1,.,-8%,-1%,-25%,.,36
COc1ccc(-n2c(CN3CCC(C)CC3)nc3ccc([N+](=O)[O-])cc3c2=O)c(OC)c1,.,-9%,?,-15%,.,-13
CCOc1ccc(N2C(=O)CC(Sc3ccccc3C(=O)O)C2=O)c([N+](=O)[O-])c1 (configuration not stated),.,-6%,18µM*,-3%,.,-27
COCCCNC(=O)c1c(N)n(-c2ccccc2)c2nc3ccccc3nc12,-10%,13µM*,-16%,-23%,-30%,-24
CC(=O)Nc1ccc(Nc2ncnc3c2c(-c2ccccc2)cn3-c2ccccc2)cc1,-30%,.,-7%,?,?,21
O=C(NCC(c1ccco1)N1CCN(c2ccc(F)cc2)CC1)c1cccs1 (configuration not stated),-6%,-25%,-16%,-12%,-12%,6
O=C(CC1C(=O)NCCN1C(=O)Nc1ccc(F)cc1)Nc1ccc(F)cc1 (configuration not stated),-24%,26%,-1%,-20%,i,7
O=[N+]([O-])c1ccc(N2CCN(Cc3ccncc3)CC2)cc1,.,0%,-2%,-18%,.,-90*
OC(c1ccccc1)(c1nc(/C=C/c2ccccc2)cs1)C(F)(F)F (configuration not stated),?,.,.,14%,10%,-61*
O=C1CC(c2ccccc2Cl)CC(O)=C1C=Nc1ccccc1 (configuration not stated),-13%,4%,-5%,10%,-14%,-73*
Cc1ccc(C)c(S(=O)(=O)N2CCN(C(=O)CNC(=O)c3ccc4ccccc4c3)CC2)c1,-25%,?,0%,?,-18%,?
COc1ccc(NC(=O)C2Cc3ccccc3C(=O)O2)cc1 (configuration not stated),-17%,2%,-1%,52%,-24%,-4
CCOC(=O)[C@]12Cc3cc(N(C)C)ccc3[C@H]1N(Cc1ccccc1)C(=O)c1ccccc12,-27%,11µM*,.,0%,-27%,-26
O=C(CCC1CCCC1)Nc1cc(Cl)ccc1N1CCOCC1,.,-6%,3%,-17%,.,?
CCOc1cc(/C=N/NC(=O)Cn2nc([N+](=O)[O-])cc2C)cc(Br)c1OCc1ccccc1F,.,15%,-2%,0%,.,-96*
COc1ccc(N2CCN(CC(=O)c3ccccc3)CC2)cc1,-7%,5%,13µM*,22%,-10%,.
COc1ccc(C(=O)NNC(=S)NC(=O)c2cc(-c3ccccc3)nc3ccccc23)cc1,-20%,?,8%,-1%,-18%,-10
